Compound activity from PubChem.
Rows were chosen to be rich in hits. Some 1.4% of all compounds tested hit in one or more screens of this group.
HTR5A inv ag = inverse agonist of human HTR5A in OPRM1-OPRD1 counter-screen | HTR5A cell line, luminescence, inverse agonism | inhibition, % at 9.3 µM | 340,000 compounds, 0.083% hits | AID 504634; in the data active means inhibition mostly above about 23%, no sharp cut-off; inactive means mostly below about 18%;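 further: 0% = cells with DMSO and 100% = no-cell wells with DMSO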
HTR5A ag = activates human HTR5A in OPRM1-OPRD1 agonist counter-screen | 340,000 compounds, 0.61% hits | P47898 | activation, % at 9.3 µM | HTR5A agonist assay, luminescence, cell-based; in the data active means activation mostly above about 9.5%, no sharp cut-off; inactive means mostly below about 7.6%;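 further: 0% = cells with vehicle only and 100% = reference agonist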
OPRM1-OPRD1 inv = inverse agonists of human mu-delta opioid receptor heterodimerization. P35372+P41143. cell-based MOR-DOR heterodimer luminescence, inverse agonism. AID 504357. inhibition, % at 9.3 µM. 340,000 compounds, 0.21% hits; in the data active means inhibition above about 22%, passing the limit was not always enough;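 further: 0% = cells with DMSO and 100% = wells without cells with DMSO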
Target sequence (P35372 whole entry, looked up): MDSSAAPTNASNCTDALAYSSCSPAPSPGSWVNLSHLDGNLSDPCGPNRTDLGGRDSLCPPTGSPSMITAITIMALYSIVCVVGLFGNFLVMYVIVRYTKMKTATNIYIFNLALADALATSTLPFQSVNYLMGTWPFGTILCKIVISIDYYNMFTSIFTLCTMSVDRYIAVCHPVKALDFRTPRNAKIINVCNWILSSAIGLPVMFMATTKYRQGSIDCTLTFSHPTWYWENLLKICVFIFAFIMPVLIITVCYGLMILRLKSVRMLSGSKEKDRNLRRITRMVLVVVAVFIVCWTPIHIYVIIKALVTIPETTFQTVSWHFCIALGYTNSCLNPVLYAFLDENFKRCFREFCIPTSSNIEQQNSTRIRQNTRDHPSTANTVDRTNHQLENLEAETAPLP
Target sequence (P41143 whole entry, looked up): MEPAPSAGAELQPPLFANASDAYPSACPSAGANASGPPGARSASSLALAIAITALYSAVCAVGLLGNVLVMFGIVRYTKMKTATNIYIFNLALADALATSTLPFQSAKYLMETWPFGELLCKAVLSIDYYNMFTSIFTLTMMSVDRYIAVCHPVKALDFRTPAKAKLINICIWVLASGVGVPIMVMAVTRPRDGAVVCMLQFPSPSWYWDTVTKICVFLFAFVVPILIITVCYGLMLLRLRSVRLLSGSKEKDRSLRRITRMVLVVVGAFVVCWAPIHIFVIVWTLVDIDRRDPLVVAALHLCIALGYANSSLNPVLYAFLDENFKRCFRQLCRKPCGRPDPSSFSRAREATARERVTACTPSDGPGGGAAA
pCIP destab = compounds decreasing mouse p/CIP protein stability | Q05BA5 | F442A p/CIP-EGFP cells, EGFP fluorescence, 16 h | decrease of EGFP signal, % at 10 µM | 290,000 compounds, 0.01% hits | AID 1984;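 active means EGFP signal decrease of at least 30% at 10 µM or well 3 SD below plate mean, unless failing retest; inactive means the rest, including hits failing retest or dose response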
OPRM1-OPRD1 ag = agonists of human mu-delta opioid receptor heterodimerization. cells, OPRM1-OPRD1 heterodimerization, luminescence. activation, % at 9.3 µM. 340,000 compounds, 0.3% hits; in the data active means activation above about 18%;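 further: 0% = vehicle-treated cells and 100% = reference agonist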
MIN6 prolif = inducers of beta-cell replication in MIN6 cells. MIN6 cells proliferation, ATPlite luminescence, 48 h; cells starved in 0.2% serum; 100% = growth in 10% serum. proliferation, % at 10 µM. 330,000 compounds, 0.29% hits. AID 2380;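 active means compounds whose signal lies at least 3.5 SD above the mean of all wells on their plate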;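 further: 0% = DMSO-treated cells in low-serum medium and 100% = 10% serum control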
Active calls of the source: *.

Screening Cc1ccc(SCC(=O)OCc2csc(CC(=O)Nc3ccccc3C)n2)cc1C returned HTR5A inv ag 8, HTR5A ag -3, OPRM1-OPRD1 inv -1, OPRM1-OPRD1 ag 0 and MIN6 prolif -4.
Screening c1ccc(-c2csc(Nc3ncccn3)n2)cc1 returned HTR5A inv ag 1, HTR5A ag 5, OPRM1-OPRD1 inv -20, pCIP destab -4, OPRM1-OPRD1 ag 4 and MIN6 prolif 0.
For Cc1ccc(C(=O)Nc2ccc(Cl)cn2)cc1S(=O)(=O)N1CCOCC1 the results were HTR5A inv ag -24, HTR5A ag 1, OPRM1-OPRD1 inv 5, pCIP destab 13, OPRM1-OPRD1 ag -1 and MIN6 prolif -3.
For O=C(CN(C1CCCCC1)S(=O)(=O)c1ccc(Cl)cc1)NCc1cccnc1 the results were HTR5A inv ag -1, HTR5A ag 13*, OPRM1-OPRD1 inv 9, pCIP destab -9, OPRM1-OPRD1 ag -2 and MIN6 prolif 2.
O=C1C2=C(c3ccccc31)[N+](=O)[C@@H]1CCCC[C@@H]1N2[O-] was read as HTR5A inv ag 18, HTR5A ag -6, OPRM1-OPRD1 inv 46*, pCIP destab 1, OPRM1-OPRD1 ag -8 and MIN6 prolif -2.
CCC(C)[C@H](NC(=O)NCc1ccc(S(N)(=O)=O)cc1)C(=O)OC (stereo partly specified) was read as HTR5A inv ag -9, HTR5A ag 3, OPRM1-OPRD1 inv 8, pCIP destab -7, OPRM1-OPRD1 ag -1 and MIN6 prolif 1.
Screening CS(=O)(=O)c1ccc(C(=O)OCc2nnc(-c3ccc(Cl)cc3)o2)cc1[N+](=O)[O-] returned HTR5A inv ag -29, HTR5A ag 10*, OPRM1-OPRD1 inv -16, pCIP destab 7, OPRM1-OPRD1 ag 3 and MIN6 prolif -7.
Cc1cccc(NC(=S)N2CCOCC2)c1C was read as HTR5A inv ag -31, HTR5A ag 11*, OPRM1-OPRD1 inv -5, pCIP destab 0, OPRM1-OPRD1 ag 1 and MIN6 prolif 0.
For O=C(COC(=O)CCN1C(=O)c2ccccc2C1=O)Nc1ccccc1[N+](=O)[O-] the results were HTR5A inv ag -38, HTR5A ag 11*, OPRM1-OPRD1 inv 7, OPRM1-OPRD1 ag -1 and MIN6 prolif -2.
Screening COc1cc(C(C)=O)ccc1OCC(=O)Nc1ccc2nc(C)sc2c1 returned HTR5A inv ag 2, HTR5A ag -1, OPRM1-OPRD1 inv 4, OPRM1-OPRD1 ag -1 and MIN6 prolif -1.
Cc1nnc(-c2ccccc2)nc1N(C)C was read as HTR5A inv ag 10, HTR5A ag 11*, OPRM1-OPRD1 inv 8, pCIP destab 20, OPRM1-OPRD1 ag -2 and MIN6 prolif -2.
Screening CCn1c(Oc2ccccc2C)nc2c1c(=O)n(C)c(=O)n2C returned HTR5A inv ag 1, HTR5A ag 0, OPRM1-OPRD1 inv 3, pCIP destab 0, OPRM1-OPRD1 ag -1 and MIN6 prolif 2.
`Cc1cc(OCC(=O)Nc2ccncc2)cc(C)c1Br` gave HTR5A inv ag -1, HTR5A ag 13*, OPRM1-OPRD1 inv -24, pCIP destab -22, OPRM1-OPRD1 ag 4 and MIN6 prolif -4.
Screening O=C1Nc2ccccc2S/C1=C/Nc1cccc(Cl)c1 returned HTR5A inv ag 3, HTR5A ag 14*, OPRM1-OPRD1 inv -121, pCIP destab -5, OPRM1-OPRD1 ag 23* and MIN6 prolif -2.
COc1cccc(CNC(=O)C2CCN(c3nnc(N4CCCC4=O)s3)CC2)c1 was read as HTR5A inv ag -8, HTR5A ag 13*, OPRM1-OPRD1 inv 5, pCIP destab -1, OPRM1-OPRD1 ag -1 and MIN6 prolif -2.
`CCCN1CCC(=O)N([C@H](COc2ccccc2)Cc2ccccc2)CC1` gave HTR5A inv ag -1, HTR5A ag 3, OPRM1-OPRD1 inv 3, pCIP destab -12, OPRM1-OPRD1 ag 0 and MIN6 prolif -2.
For COc1ccc(OC)c(NC(=O)COC(=O)C2CCCCC2)c1 the results were HTR5A inv ag 3, HTR5A ag -1, OPRM1-OPRD1 inv -4, OPRM1-OPRD1 ag 1 and MIN6 prolif -1.
Screening COC(=O)c1cc2nc(-c3ccc(C)cc3)cc(C(F)(F)F)n2n1 returned HTR5A inv ag 25, HTR5A ag -9, OPRM1-OPRD1 inv 0, pCIP destab -15, OPRM1-OPRD1 ag 0 and MIN6 prolif -4.
For Cc1cc(F)ccc1S(=O)(=O)N(CC(=O)N1CCOCC1)CC(=O)N1CCOCC1 the results were HTR5A inv ag 4, HTR5A ag -1, OPRM1-OPRD1 inv 11, OPRM1-OPRD1 ag -2 and MIN6 prolif 2.
`Cc1ccc(C(=O)OCC(=O)Nc2ccccc2)cc1NC(=O)c1ccco1` gave HTR5A inv ag 4, HTR5A ag 4, OPRM1-OPRD1 inv 2, pCIP destab -15, OPRM1-OPRD1 ag 0 and MIN6 prolif 0.
For Cc1c(Cl)cccc1NC(=O)c1cccc(NC(=O)CCC(=O)O)c1 the results were HTR5A inv ag 16, HTR5A ag 12*, OPRM1-OPRD1 inv 11, pCIP destab 3, OPRM1-OPRD1 ag -3 and MIN6 prolif -1.
Screening COCCCNc1nc(N)c([N+](=O)[O-])c(NCc2ccccc2)n1 returned HTR5A inv ag 10, HTR5A ag -3, OPRM1-OPRD1 inv 6, pCIP destab -15, OPRM1-OPRD1 ag -1 and MIN6 prolif 0.
O=C(O)C1C2CCC(C2)C1C(=O)NCCc1ccccc1 (stereo unspecified) was read as HTR5A inv ag -35, HTR5A ag 9.4*, OPRM1-OPRD1 inv 5, pCIP destab -6, OPRM1-OPRD1 ag -1 and MIN6 prolif 0.
`O=Cc1[nH]c2ccccc2c1N(C(=O)CCl)c1ccc([N+](=O)[O-])cc1` gave HTR5A inv ag 6, HTR5A ag 2, OPRM1-OPRD1 inv 18, pCIP destab -7, OPRM1-OPRD1 ag -4 and MIN6 prolif -6.
For COc1cccc(C(=O)COc2ccc3ccc(=O)oc3c2)c1 the results were HTR5A inv ag -33, HTR5A ag 12*, OPRM1-OPRD1 inv 9, pCIP destab 2, OPRM1-OPRD1 ag -1 and MIN6 prolif -3.
Screening COc1cccc(C(=O)Nc2ccc3c(cc2=O)[C@@H](NC(C)=O)CCc2cc(OC)c(OC)c(OC)c2-3)c1 returned HTR5A inv ag -194, HTR5A ag 52*, OPRM1-OPRD1 inv -6, pCIP destab 1, OPRM1-OPRD1 ag 1 and MIN6 prolif -5.
`O=C1C(Cl)=C(N2CCOCC2)C(=O)N1c1cccc(Cl)c1` gave HTR5A inv ag 30, HTR5A ag 2, OPRM1-OPRD1 inv -1, pCIP destab -12, OPRM1-OPRD1 ag 0 and MIN6 prolif -5.
